# Measurements: the supplement of paper PMC6897291
# Tested on: U-2932
# Assay: growth inhibition by drug alone (1 - RLU/untreated control) (fraction); higher = stronger inhibition
# Conditions: 177Lu-lilotomab satetraxetan 0 ug/ml
# Protocol: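 U-2932 ABC-DLBCL cells were pretreated or not for 18 h with 1 ug/ml 177Lu-lilotomab satetraxetan (600 MBq/mg), washed and seeded (3000 cells/well) on 384-well plates pre-printed with the Selleck Cambridge Cancer Compound library. Viability was read by RealTime-Glo luminescence on days 3-6 after seeding. Effect = 1 - RLU/mean RLU of the 48 untreated no-drug control wells per plate; Bliss score = (M-E)/(1-Fa), with E the expected Bliss-additive effect.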
smiles,measurement,setting,value
CC(C)(C)c1ccc(S(=O)(=O)/C=C/C#N)cc1,growth inhibition by drug alone,"10 nM, time (day): 3",0.0951
same,growth inhibition by drug alone,"10 nM, time (day): 4",0.0673
same,growth inhibition by drug alone,"10 nM, time (day): 5",-0.0262
same,growth inhibition by drug alone,"10 nM, time (day): 6",-0.0534
same,growth inhibition by drug alone,"1000 nM, time (day): 3",0.386
same,growth inhibition by drug alone,"1000 nM, time (day): 4",0.401
same,growth inhibition by drug alone,"1000 nM, time (day): 5",0.352
same,growth inhibition by drug alone,"1000 nM, time (day): 6",0.365
CC[C@]1(O)C[C@H]2CN(CCc3c([nH]c4ccccc34)[C@@](C(=O)OC)(c3cc4c(cc3OC)N(C=O)[C@H]3[C@@](O)(C(=O)OC)[C@H](OC(C)=O)[C@]5(CC)C=CCN6CC[C@]43[C@@H]65)C2)C1 [Vincristine],growth inhibition by drug alone,"10 nM, time (day): 3",0.944
same,growth inhibition by drug alone,"10 nM, time (day): 4",0.954
same,growth inhibition by drug alone,"10 nM, time (day): 5",0.97
same,growth inhibition by drug alone,"10 nM, time (day): 6",0.978
same,growth inhibition by drug alone,"1000 nM, time (day): 3",0.964
same,growth inhibition by drug alone,"1000 nM, time (day): 4",0.972
same,growth inhibition by drug alone,"1000 nM, time (day): 5",0.979
same,growth inhibition by drug alone,"1000 nM, time (day): 6",0.984
COc1nc(C)cnc1NS(=O)(=O)c1cccnc1-c1ccc(-c2nnco2)cc1 [Zibotentan (ZD4054)],growth inhibition by drug alone,"10 nM, time (day): 3",-0.02
same,growth inhibition by drug alone,"10 nM, time (day): 4",-0.0119
same,growth inhibition by drug alone,"10 nM, time (day): 5",-0.0937
same,growth inhibition by drug alone,"10 nM, time (day): 6",-0.23
same,growth inhibition by drug alone,"1000 nM, time (day): 3",-0.0348
same,growth inhibition by drug alone,"1000 nM, time (day): 4",-0.00699
same,growth inhibition by drug alone,"1000 nM, time (day): 5",-0.0784
same,growth inhibition by drug alone,"1000 nM, time (day): 6",-0.143
COc1cc(OC2CCN(C)CC2)ccc1Nc1ncc2c(n1)n(C1CCCC1)c(=O)n2C,growth inhibition by drug alone,"10 nM, time (day): 3",-0.0462
same,growth inhibition by drug alone,"10 nM, time (day): 4",-0.0489
same,growth inhibition by drug alone,"10 nM, time (day): 5",-0.0615
same,growth inhibition by drug alone,"10 nM, time (day): 6",-0.034
same,growth inhibition by drug alone,"1000 nM, time (day): 3",-0.165
same,growth inhibition by drug alone,"1000 nM, time (day): 4",-0.184
same,growth inhibition by drug alone,"1000 nM, time (day): 5",-0.206
same,growth inhibition by drug alone,"1000 nM, time (day): 6",-0.247
Cc1cccc(-c2nn3c(c2-c2ccnc4ccc(C(N)=O)cc24)CCC3)n1,growth inhibition by drug alone,"10 nM, time (day): 3",-0.0698
same,growth inhibition by drug alone,"10 nM, time (day): 4",-0.0435
same,growth inhibition by drug alone,"10 nM, time (day): 5",-0.0298
same,growth inhibition by drug alone,"10 nM, time (day): 6",0.0787
same,growth inhibition by drug alone,"1000 nM, time (day): 3",-0.0166
same,growth inhibition by drug alone,"1000 nM, time (day): 4",-0.0114
same,growth inhibition by drug alone,"1000 nM, time (day): 5",-0.0422
same,growth inhibition by drug alone,"1000 nM, time (day): 6",-0.0441
